Screens as filed in PubChem.
SARS PLP yeast: qHTS of Yeast-based Assay for SARS-CoV PLP. S. cerevisiae expressing SARS-CoV PLpro, growth rescue. Potency, µM (titrated, usually from 32.9 µM), for the others: at the highest dose activity, positive = growth rescue, hits mostly activators. actives 0.19% (n = 330,000). AID 485353, 2010; calls by dose curve; also: potency is read from the fitted curve at half-maximal effect; 0% is about no effect; nearly all actives have a fitted effect of over 55% in size
Pf growth 96h: Primary qHTS for delayed death inhibitors of the malarial parasite plastid, 96 hour incubation | P. falciparum luciferase reporter growth, 96 h | Potency, µM (series often up to 28.7 µM), without a hit: at the highest dose activity change, negative = inhibition, most hits filed as inhibitors | actives 6.9% (n = 320,000); also: potency is read from the fitted curve at half-maximal effect; % is scaled to controls: 0 for no effect and ±100 for the full control effect
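Two-generation exposure (96 h) targets delayed-death phenotype. Reporter parasites carrying integrated firefly luciferase, in red cells at 2% hematocrit and 0.05% parasitemia final, kept at 37 C, 5% CO2; luminescence loss indicates inhibition.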
NS1 function inh: qHTS Assay for Inhibitors of Influenza NS1 Protein Function; Potency, µM (titrated, usually from 46.1 µM), for the others: at the top dose activity, positive = more growth; actives 0.4% (n = 270,000); AID 2326, 2010; calls by dose curve; also: potency is read from the fitted curve at half-maximal effect; actives are rising curves; nearly all actives have a fitted effect of over 50% in size
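Compounds were scored for reversing the slow growth caused by influenza A NS1 in S. cerevisiae, measured by optical density at 600 nm. Assay medium contained 2% galactose at pH 6.0; NS1-free yeast of the same strain were the positive control.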
CHX counter: Cycloheximide Counterscreen for Small Molecule Inhibitors of Shiga Toxin; cell reporter, cycloheximide protein synthesis inhibition counterscreen; max response, %; actives 12% (n = 300,000); AID 2314, 2010; in the data active = max response mostly above about 13%, no sharp cut-off; inactive = mostly below about 14%; also: read at 38.3 µM for the half of the compounds with a filed dose; 0% is about no effect
Shiga inhibitor: A qHTS for Small Molecule Inhibitors of Shiga Toxin. Vero cells, Shiga toxin protein synthesis inhibition reporter. inhibition, % at 38.7 µM. actives 9.2% (n = 290,000); in the data active = inhibition mostly above about 28%, no sharp cut-off; inactive = mostly below about 43%; also: 0% is about no effect
Pf growth 48h: Primary qHTS for delayed death inhibitors of the malarial parasite plastid, 48 hour incubation | P. falciparum luciferase growth in erythrocytes, 48 h | Potency, µM (titrated, usually from 28.7 µM), for inactives: at the top dose activity change, negative = inhibition, usual class: inhibitors | actives 5.9% (n = 310,000) | AID 504832, 2011; also: potency is read from the fitted curve at half-maximal effect; % is scaled to controls: 0 for no effect and ±100 for the full control effect
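Luminescence readout; reporter = integrated firefly luciferase in P. falciparum. RBC culture at 2% hematocrit, 0.1% parasitemia final, 37 C/5% CO2; decreased signal taken as growth inhibition.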
An asterisk follows results filed as active; i = inactive; ? = inconclusive; / = no result given; + = active, no number; ! = not active in a repeat. Shown are actives, neighbours in structure and some others; about 21% of the full set was active somewhere. Unless noted, calls follow the shape of the dose curve; as a rule, active = well fitted inhibition curve with a large enough effect; inconclusive = small, poorly fitted or top-dose-only effect, or another doubt; inactive = no such curve, though single readings can be large or run the other way.

SMILES	SARS PLP yeast	Pf growth 96h	NS1 function inh	CHX counter	Shiga inhibitor	Pf growth 48h
C=C(C)CNC(=S)N/N=C(\C)c1ccc(OC)cc1	-29%	-32%	-17%	6	9	13µM*
CCOc1cc(C)c(S(=O)(=O)NC2CCCCC2)cc1C	-4%	6%	-42%	8	33	2%
O=C(N/N=C/c1cnc2ccccc2n1)c1cccc(F)c1	2%	20%	-14%	27*	+	67%
CC(OC(=O)C1=COCCO1)C(=O)Nc1ncc(Cl)cc1Cl (stereo unspecified)	-3%	12%	/	/	/	27%
CN(C)S(=O)(=O)c1ccc(NC(=O)CNc2cc(S(=O)(=O)N3CCCC3)ccc2OCC(F)(F)F)cc1	13%	13µM*	16%	-1	-10	?
COc1cccc(OCc2cc(C(=O)N3CCC(c4ccncc4)CC3)no2)c1	-9%	-26%	-15%	15	-3	6%
COc1cccc(C(=O)Nc2cc(C(=O)NCCc3ccccc3)ccc2Cl)c1	-1%	/	-5%	20*	34	28%
COc1ccc(C(=O)NCC2CCCCC2)cc1S(=O)(=O)N1CCOCC1	-2%	/	/	/	/	/
O=C(NCCCc1ccccc1)C1CCC(=O)N(Cc2ccc(Cl)cc2)C1 (stereo unspecified)	1%	?	-14%	36*	38*	16%
Cc1ccc2[nH]c3nc(N/N=C/c4cccc(O)c4)nnc3c2c1	4%	?	12%	-2	-2	111%
C/C(=N\NC(=O)c1ccccc1)C1C2C=CC(C2)C1(C)C (stereo unspecified)	-1%	?	2%	48*	91*	49%
COc1ccc(C2=Nn3c(nnc3-c3ccccc3OC)SC2)cc1OC	1%	3.7µM*!	-4%	2	-9	10µM*
O=[N+]([O-])c1ccc(N2CCCC2)nc1	-1%	39%	1%	-2	-2	42%
O=C(Nc1ccccc1)Nn1cnnc1	-1%	-4%	4%	-4	-7	-2%
Nc1cc(N)nc(SCC(=O)Nc2ccccc2)n1	-4%	?	4%	-3	12	10%
Cc1ccc(Cc2cnc(NC(=O)C3CCCO3)s2)cc1 (stereo unspecified)	3%	i	-18%	34*	138*	325%
COC(CN(C(=O)CCl)C(C(=O)NC1CCCC(C)C1C)c1ccc(C)cc1)OC (stereo unspecified)	14%	?	-7%	-1	-5	-15%
Cc1c(CC(=O)NCCCC(=O)O)c(=O)oc2cc3c(cc12)CCC(C)(C)O3	1%	?	3%	-2	-2	2.6µM*
NC(=S)N/N=C/c1coc2ccc(Cl)cc2c1=O	0%	24%	-3%	-4	21	13%
Cc1ccc(-c2nc3ccccc3s2)cc1NC(=S)NC(=O)c1ccccc1	5%	78%	-1%	34*	187*	106%
O=C(CSc1nnc(SCc2ccc(Cl)cc2)s1)c1ccc2c(c1)OCO2	?	?	4%	-5	-11	10%
COC(=O)CCCCCN1C(=O)NC(c2ccccc2)C(C(=O)OCc2ccccc2)=C1C (stereo unspecified)	-7%	?	-19%	-2	-14	-27%
COc1cccc(-c2noc(-c3ccoc3C)n2)c1	-2%	56%	/	39*	123*	i
O=C(CN1CCOCC1)NCCc1ccccc1	-7%	10µM*	3%	-2	-15	8%
CN(C)S(=O)(=O)c1cccc(NC(=O)c2cncc(Br)c2)c1	13%	64%	14%	8	17	25%
SMILES	SARS PLP yeast	Pf growth 96h	NS1 function inh	CHX counter	Shiga inhibitor	Pf growth 48h
CCOc1ccc(Nc2nc(N)c3ccccc3n2)cc1	-23%	?	-12%	0	11	?
O=C(CCNC(=O)OCc1ccccc1)NC1CCCCCC1	8%	-36%	-1%	-2	-9	?
CCNc1nc(NC(C)CC)nc(Oc2ccc(OCC)nn2)n1 (stereo unspecified)	0%	8%	3%	5	7	-6%
CC(C)c1cc(C(=O)N/N=C/c2ccco2)n[nH]1	-11%	123%	8%	40*	88*	163%
COc1cc(CN2CCCCC2)ccc1OCc1ccccc1	2%	?	14%	32*	56*	16%
COCCn1c(C)cc(C(=O)COC(=O)c2ccc3ncsc3c2)c1C	1%	?	-18%	24*	110*	108%
CCCC1=[N+](CC)CCn2c(C)ccc21	3%	29%	4%	-2	-3	4.7µM*
CC1CCN(C(=O)CSc2nc3c(c(=O)n2C)SCC3)CC1	-4%	?	11%	18*	13	-6%
O=c1c(-c2ccc(O)cc2)coc2cc(O[C@@H]3O[C@H](CO)[C@@H](O)[C@H](O)[C@H]3O)cc(O)c12	/	/	/	27*	61*	/
CCCOc1ccc(N2C(=O)CC(SCc3nc4ccccc4[nH]3)C2=O)cc1 (stereo unspecified)	-6%	23%	-52%	-2	-4	20%
CN(C)c1nc(Nc2ccccc2)nc(N(C)C)n1	1%	0%	-60%	3	14	31%
COc1ccc(C(=O)Nc2ccc(/C(C)=N/NC(=O)c3ccccc3O)cc2)cc1OC	0%	0%	2%	37*	44*	25%
CCOc1ccc(C(=O)NC(C)CCc2ccccc2)cc1 (stereo unspecified)	4%	-32%	23%	28*	29*	-4%
C/C(=N\Nc1nc(C(=O)O)cs1)c1ccccc1	25%	-11%	/	23*	29	20%
Cn1ncc(Cl)c1C(=O)NCC1CCCO1 (stereo unspecified)	6%	57%	11%	1	-5	14%
O=S(=O)(Cc1ccccc1)N=Nc1c(O)[nH]c2ccc(Br)cc12	-4%	?	-2%	-1	-10	-8%
CC(C)(C)C1=Nn2c(nnc2-c2ccccn2)SC1	7%	8.3µM*	19%	9	3	/
FC(F)(F)c1ccccc1/C=N/N1CCN(Cc2ccccc2)CC1	20%	21%	3%	36*	109*	82%
COc1ccc(CCCNC(=O)C2CCC(=O)N(Cc3ccc(Cl)cc3)C2)cc1 (stereo unspecified)	-3%	?	1%	1	-6	?
O=CN1CCN(C(=O)COc2ccc(Cl)cc2Br)CC1	-13%	7%	3%	-3	-7	32%
